# In PubChem BioAssay AID1851 (National Center for Advancing Translational Sciences (NCATS), 2009):
# “And” between values parts separate entries of the source, which are not always exact repeats. Equal values may be shown once. In all, about 16,000 compounds went through this assay and about 5,100 (32%) were called active. Another 25% or so got no clear call; they are omitted. Calls come from the whole dose curve; as a rule, active = well fitted curve in the direction sought with a large enough effect; inconclusive = small, poorly fitted or top-dose-only effect, or effect the other way; inactive = no such curve, though single readings can be large or run the other way. The list shows a part of the results. More than one record can exist for a structure, and the calls need not agree.
# Molecular target: Cytochrome P450 3A4 (Homo sapiens) (UniProt P08684)
# Test: Cytochrome panel assay with activity outcomes
# Details: recombinant CYP, pro-luciferin dealkylation, luminescence, p450-cyp3a4; series mostly up to 57.1 µM; activity, negative = inhibition: at the top concentration
# % is set by controls: 0 for no effect and ±100 for the full control effect.
# Sequence of Cytochrome P450 3A4 (Homo sapiens) (P08684 whole entry, looked up): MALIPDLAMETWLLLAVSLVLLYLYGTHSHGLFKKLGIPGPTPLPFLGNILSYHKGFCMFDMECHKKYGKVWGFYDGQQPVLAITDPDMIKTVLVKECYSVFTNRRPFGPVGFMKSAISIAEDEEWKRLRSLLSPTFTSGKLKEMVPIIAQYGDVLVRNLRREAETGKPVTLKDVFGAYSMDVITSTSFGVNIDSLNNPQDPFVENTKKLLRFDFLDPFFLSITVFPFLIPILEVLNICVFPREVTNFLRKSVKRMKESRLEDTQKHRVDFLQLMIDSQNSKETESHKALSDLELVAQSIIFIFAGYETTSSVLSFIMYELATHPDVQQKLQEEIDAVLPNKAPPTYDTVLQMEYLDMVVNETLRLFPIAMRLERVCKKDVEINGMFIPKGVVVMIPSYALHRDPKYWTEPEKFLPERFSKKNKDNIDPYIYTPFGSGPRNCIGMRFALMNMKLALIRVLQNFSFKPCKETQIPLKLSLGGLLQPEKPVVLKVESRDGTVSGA
Compound,"activity, negative = inhibition",AC50
Cc1ccc(C2CC(=O)C(C=NCCN3CCN(C(=O)Cc4ccccc4)CC3)=C(O)C2)cc1 (configuration not stated),–,3.16 µM (active)
O=c1[nH]oc2c1CCNC2,inactive,–
O=[As](O)(O)c1ccc(NCc2ccccc2)cc1,-8.35% [at 11.4 µM] (inactive),–
CC(C)c1ccc(C(c2c(O)c3ccccc3oc2=O)c2c(O)c3ccccc3oc2=O)cc1,-28.5% [at 11.4 µM] (inactive),–
NC(N)=NCCC[C@H](N)C(=O)O,-9.21% (inactive),–
CC[C@]1(OC(=O)CN)C(=O)OCc2c1cc1n(c2=O)Cc2cc3ccccc3nc2-1,-27% [at 11.4 µM] (inactive),–
CC[C@H](Oc1ccc(Cl)cc1)C(=O)OC1C[C@H]2CC[C@@H](C1)N2C (some centres not stated),-24.5% (inactive),–
CCN1CCC2(CC1)NC(CO)(CO)CO2,4.42% (inactive),–
C[N+]1([O-])[C@H]2CC[C@H]1CC(OC(=O)[C@@H](CO)c1ccccc1)C2 (some centres not stated),-2.26% [at 11.4 µM] (inactive),–
N=C(N)SCc1ccc(Cl)c2ccccc12 (tested in a mixture with another compound),-2.18% [at 11.4 µM] (inactive) and 15.2% [at 11.4 µM] (inactive),–
CC12CN3CC(C)(CN(C1)C31CCSCC1)C2=O,-2.74% (inactive),–
CN1CCc2cc(O)cc3c2[C@H]1Cc1ccc(O)c(O)c1-3,-24% (inactive),–
O=C(Nc1ccc(Cl)cc1)Nc1nccs1,-2.97% [at 2.29 µM] (inactive),–
CC1=C(O)C(=O)[C@H]2O[C@@H]2C1=O,-6.84% (inactive),–
Cc1c2cc[n+](CCN3CCCCC3)cc2c(C)c2c1[nH]c1ccc(O)cc12,-14.8% [at 11.4 µM] (inactive),–
C=C(C)c1ccccc1 (tested in a mixture with another compound),-22.2% [at 11.4 µM] (inactive),–
COC(=O)N1CCC2(CCN(CC(C)C)CC2)CC1,-27.1% (inactive),–
CC(C)C[C@H](NP(=O)(O)O[C@@H]1O[C@@H](C)[C@@H](O)[C@@H](O)[C@H]1O)C(=O)N[C@@H](Cc1c[nH]c2ccccc12)C(=O)O,-8.92% (inactive),–
N[C@@H](CCCP(=O)(O)O)C(=O)O,-6.54% (inactive),–
COc1ccc(C2NCc3ccc4c(c3-n3cccc32)OCO4)cc1OC (configuration not stated),–,5.01 µM (active)
C[C@]12CC[C@@H]3C(=CCc4cc(O)ccc43)[C@@H]1CCC2=O,–,10 µM (active)
CC1(C)[C@@H]2CC[C@]1(C)CN(CCC[N+](C)(C)C)C2,12.3% [at 11.4 µM] (inactive),–

Compound,"activity, negative = inhibition",AC50
O=[As](O)(O)c1ccc2nc3cc([As](=O)(O)O)ccc3nc2c1,5.92% [at 11.4 µM] (inactive),–
N=C(N)n1cc(/C=N\N=C(N)N)cn1,-16.6% [at 11.4 µM] (inactive),–
COC(=O)[C@@H]1c2cc3c(c(O)c2[C@@H](O)C[C@]1(C)O)C(=O)c1c(O)cc2c(c1C3=O)O[C@H]1O[C@@]2(C)[C@@H](O)[C@H](N(C)C)[C@H]1O,-12% [at 11.4 µM] (inactive),–
CC(=O)Nc1ccccc1C(=O)OCC(=O)c1ccc2ccccc2c1,7.07% (inactive),–
O=P(O)(O)C(Cl)(Cl)P(=O)(O)O,inactive,–
O[C@@H](c1cc(-c2ccccc2)nc2c1ccc1ccccc12)[C@@H]1CCCCN1,-0.102% [at 11.4 µM] (inactive),–
N[C@@H](Cn1ccc(=O)n(Cc2ccc(C(=O)O)cc2)c1=O)C(=O)O,-7.16% (inactive),–
O=C(O)CNC(=O)[C@@H](CS)Cc1ccccc1,-3.06% [at 25.6 µM] (inactive),–
CC(C)c1ccc2c(c1)c(SC(C)(C)C)c(CC(C)(C)C(=O)O)n2Cc1ccc(Cl)cc1,–,20 µM (active)
NC(N)=NN=Cc1c(Cl)cccc1Cl,-25.5% (inactive),–
CCCCC/C=C\C/C=C\C/C=C\C/C=C\CCCC(=O)Nc1ccc(O)cc1,–,5.01 µM (active)
CN(C)C(=O)Oc1ccc[n+](C)c1,0.854% (inactive),–
C[N+](C)(C)CC(=O)O,-1.03% (inactive),–
CC1=C2C(=O)[C@@H]3[C@@H](CC=C4C[C@@H](O)CC[C@@]43C)[C@H]2CC[C@@]12O[C@H]1C[C@H](C)CN[C@H]1[C@@H]2C,7.7% [at 11.4 µM] (inactive),–
C[N+]1(C)CCc2cc3c(cc2[C@@H]1[C@@H]1OC(=O)c2c1ccc1c2OCO1)OCO3,–,15.8 µM (active)
COc1ccc2[nH]cc(CCN(C)C)c2c1,-11.1% (inactive),–
CS(=O)(=O)O[C@H]1CN2CCC1CC2,-6.57% [at 11.4 µM] (inactive),–
Clc1cnc(Oc2ccc(Oc3ncc(Cl)cc3Cl)cc2)c(Cl)c1,-3.91% (inactive),–
c1ccc(C2CC2)c(OCC2=NCCN2)c1,inactive,–
CCCN1CCC[C@H](c2cccc(C#N)c2)C1,-3.09% (inactive),–
COCCCn1c(N)c(C(=O)Nc2sc3c(c2C(=O)OC)CCCC3)c2nc3ccccc3nc21,–,15.8 µM (active)
Nc1ccccc1O.O.O=C(O)[C@H]1[O][Sb][O][C@H]1C(=O)O,-6.7% [at 11.4 µM] (inactive),–

Compound,"activity, negative = inhibition",AC50
COC(=O)Nc1nc2ccc(C(=O)c3cccs3)cc2[nH]1,-9.88% [at 25.6 µM] (inactive),–
CC(C)N[C@@H](C)Cc1ccc(I)cc1,-6.5% (inactive),–
CN1C(=O)C(=Cc2ccc(N3CCCCC3)o2)C(=O)N(C)C1=S,12.5% (inactive),–
O=C(O)CS(=O)(=O)C(c1ccccc1)c1ccccc1,2.64% [at 11.4 µM] (inactive),–
O=C1CN=C(c2cccs2)c2c(sc3c2CCCC3)N1,–,15.8 µM (active)
C[C@@H]1O[C@H](C[N+](C)(C)C)CS1,-2.37% (inactive),–
C[C@](N)(CCP(=O)(O)O)C(=O)O,-14.5% (inactive),–
Cc1sc2c(c1C)C(c1ccc(C(C)(C)C)cc1)=NCC(=O)N2CC(=O)Nc1nccs1,–,7.94 µM (active)
NC(N)=NC(=O)c1nc(Cl)c(N)nc1N,inactive,–
C[C@@H]1[C@@H](C)N1C[C@H](O)Cn1ccnc1[N+](=O)[O-] (some centres not stated),-14.6% [at 11.4 µM] (inactive),–
NC(=O)COc1c(F)cc(SCCNS(=O)(=O)c2ccccc2)cc1F,–,12.6 µM (active)
Cc1cc(OC(=O)CCCNC(=O)OC(C)(C)C)c2c3c(c(=O)oc2c1)CCC3,4.44% [at 2.29 µM] (inactive),–
CC(C)CNCCc1ccccn1,-8.38% [at 11.4 µM] (inactive),–
C[C@@H]1O[C@H]1P(=O)(O)O,9.75% (inactive),–
C[N+](C)(C)CCCCCCCCCC[N+](C)(C)C,-7.31% (inactive),–
C/C=C1\C[C@H](C)[C@@](O)(CO)C(=O)OCC2=CCN3CC[C@@H](OC1=O)[C@@H]23,11.6% [at 25.6 µM] (inactive),–
O=C(Nc1ccccc1)N1CCCC2(CCN(C(=O)Oc3ccccc3)CC2)C1,–,15.8 µM (active)
Cc1nccc2c1[nH]c1ccccc12,–,inactive and 3.98 µM (active)
c1ccc(CCN2CCCCCC2)nc1,-14.2% [at 11.4 µM] (inactive),–
Cc1ccc2c(c1)C1CN(C)CCC1N2C(=O)Nc1cccc(Cl)c1 (configuration not stated),-26.5% (inactive),–
COc1ccc2c(c1)[C@]13CCCC[C@@H]1[C@H](C2)NCC3,–,15.8 µM (active)
CC(C)CCn1c(N)c(C(=O)NCc2cccs2)c2nc3ccccc3nc21,-19.7% [at 2.29 µM] (inactive),–

Compound,"activity, negative = inhibition",AC50
C=C1[C@@H]2C[C@@]3([C@H]1O)[C@H]1C[C@@H]4[C@@]5(C)CC[C@H](O)[C@]4([C@H]1N(CC)C5)[C@H]3C[C@H]2O,-1.02% [at 25.6 µM] (inactive),–
Cc1cccc(N2C(=O)NC(=O)/C(=C\c3cnn(-c4ccccc4)c3)C2=O)c1,8.31% [at 2.29 µM] (inactive),–
O=C(O)c1ccccc1-c1c2cc(Br)c(=O)cc-2oc2[c]([Hg])c(O)c(Br)cc12,inactive,–
C[C@H]1CC[C@]2(OC1)O[C@@H]1C[C@@H]3[C@@H]4CC[C@H]5C[C@@H](O)CC[C@]5(C)[C@@H]4CC(=O)[C@@]3(C)[C@H]1[C@@H]2C,-5.6% [at 25.6 µM] (inactive),–
CS(=O)(=O)N1CCCC(C(=O)N2CCC3(CC2)OCCO3)C1 (configuration not stated),1.72% [at 2.29 µM] (inactive),–
C[C@H](CCC(=O)O)[C@H]1CC[C@]2(C)[C@@H]3C(=O)C[C@H]4C(C)(C)[C@@H](O)CC[C@]4(C)[C@H]3C(=O)C[C@@]12C,-2.04% [at 11.4 µM] (inactive),–
N=C1c2ccccc2CN1NC(=O)c1ccc(F)cc1,-6.32% (inactive),–
CN1C(=O)COc2c(C(=O)N[C@@H]3CN4CCC3CC4)cc(Cl)cc21,-5.69% (inactive),–
CC(C)[C@]1(O)[C@@H](OC(=O)c2ccc[nH]2)[C@]2(O)[C@@]3(C)C[C@@]4(O)O[C@@]5([C@H](O)[C@@H](C)CC[C@]35O)[C@]2(O)[C@]41C,-24.6% [at 11.4 µM] (inactive),–
CC(=O)O/C(=C1/C[C@H]2[C@@H]3CC=C4C[C@@H](OC(C)=O)CC[C@]4(C)[C@@H]3CC[C@]2(C)C1=O)C(F)(F)F,4.88% [at 11.4 µM] (inactive),–
CSCC[C@@H](N)P(C)(=O)O,-8.04% [at 11.4 µM] (inactive),–
Cn1c[n+](C)cc1C(O)c1ccccc1 (configuration not stated),1.92% [at 2.29 µM] (inactive),–
CN(C)CS/C(N)=N/[C@H](O)C(Cl)(Cl)Cl,-7.61% [at 11.4 µM] (inactive),–
C[N+]1(C)[C@@H]2CC(OC(=O)[C@@H](CO)c3ccccc3)C[C@@H]1[C@H]1O[C@H]12 (some centres not stated),2.59% [at 11.4 µM] (inactive),–
CN(C)[C@@H]1C(=O)C(C(N)=O)=C(O)[C@]2(O)C(=O)C3=C(O)c4c(O)cccc4[C@](C)(O)[C@H]3C[C@@H]12,-3.93% [at 11.4 µM] (inactive),–
N[C@H](CP(=O)(O)O)C(=O)O,inactive,–
O=C(NC1CCCCC1)NC1CC2CCC(C1)N2Cc1nnnn1Cc1ccc2c(c1)OCO2 (configuration not stated),–,3.16 µM (active)
CC(C)(c1ccc(OC[C@@H]2CO2)cc1)c1ccc(OC[C@H]2CO2)cc1,-15.7% (inactive),–
CC(=O)O[C@@H]1CN2CCC1CC2,-14.7% (inactive),–
COc1ccc(OCC(=O)Nc2ccc(Cl)cc2C(=O)c2ccccc2)cc1,–,2.24 µM (active)
CCOC(=O)C1=C(C)OC(N)=C(C#N)C12C(=O)N(C)c1ccccc12 (configuration not stated),–,6.31 µM (active)
